Potency, outcome and activity change, positive = activation data for 19 molecules are collected here from PubChem BioAssay (Tox21).

“And” between values parts separate entries of the source, which are not always exact repeats. Equal values may be shown once. Records with an inconclusive call do not appear. Some compounds were tested as several samples or in several runs, with calls that do not always agree. The source made the active and inactive calls. Unless noted, calls follow the shape of the dose curve; as a rule, active = well fitted curve in the direction sought with a large enough effect in the repeat runs; inconclusive = weak or mixed curves; inactive = no such curve, though single readings can be large; an effect the other way counts as inactive or inconclusive.

Assay [1] can be described thus: qHTS assay to identify small molecule agonists of the hypoxia (HIF-1) signaling pathway - cell viability counter screen (AID 1224844; calls by dose curve; also: nearly all actives have a fitted effect of over 50% in size; also: potency is read from the fitted curve at half-maximal effect). A digest of the protocol: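 In this counter screen, HRE-bla ME-180 cell viability after 17 hrs of compound exposure at 37C was read by CellTiter-Glo luminescence, multiplexed with the beta-lactamase reporter measurement.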
Assay [2] is described as follows: qHTS assay to identify small molecule agonists of H2AX (AID 1224845; active = well fitted activation curve with a large enough effect in the signal ratio in the repeat runs, not every such curve was filed as active; the % refers to the signal ratio). A digest of the protocol:
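Wild-type CHO-K1 cells plated overnight, then exposed 3 hr at 37C to compounds at 15 concentrations (0.76% DMSO). Lysed, then HTRF anti-pH2AX(S139)-cryptate/anti-H2AX-d2 detection after 24 hr at room temperature; emissions 665 and 620 nm.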
Background: Quantitative high-throughput screening tests each substance at several concentrations.

Assay [3] is described as follows: qHTS assay to identify small molecule agonists of the hypoxia (HIF-1) signaling pathway (AID 1224846; active = well fitted activation curve with a large enough effect in the signal ratio in the repeat runs, not every such curve was filed as active; the % refers to the signal ratio). A digest of the protocol: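 ME-180 HRE-bla reporter cells; compounds in DMSO, 17 h at 37C; read-out beta-lactamase via CCF4-AM FRET.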
Assay [4] in a line: qHTS assay to identify small molecule agonists of H2AX - cell viability counter screen (AID 1224847; calls by dose curve; also: nearly all actives have a fitted effect of over 30% in size; also: potency is read from the fitted curve at half-maximal effect). In outline: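 CHO-K1 cells plated overnight at 37C, then exposed 3 h at 37C to compounds at 15 concentrations (0.76% DMSO final). Viability by CellTiter-Glo luminescence after 30 min at room temperature.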
Assay [5] can be described thus: qHTS assay to identify small molecule antagonists of the estrogen related receptor (ERR) signaling pathway from Tox21 library (AID 1224848). Also: nearly all actives have a fitted effect of over 50% in size. Also: potency is read from the fitted curve at half-maximal effect. In outline: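 Tox21 10K compounds in DMSO tested for ERR pathway antagonism in NTP's ERR cell line; 18 h, 37 C exposure; ONE-Glo luminescence.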
The nature of assay [6]: qHTS assay to identify small molecule agonists of the estrogen related receptor (ERR) signaling pathway from Tox21 library (AID 1224849; calls by dose curve; also: nearly all actives have a fitted effect of over 15% in size). Conditions: ERR reporter cell line, ONE-Glo luciferase, 18 h. In outline:
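Luciferase activity in ERR pathway reporter cells served as the agonist readout; exposure lasted 18 h at 37 C, with ONE-Glo detection after 30 min at room temperature.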

Assay [7] can be described thus: qHTS RealTime-Glo MT Cell Viability Assay in HepG2 cells - 24 hour (AID 1224867). Also: nearly all actives have a fitted effect of over 50% in size. In outline:
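HepG2 cells were seeded at 600 cells/well together with NanoLuc luciferase and a cell-permeant prosubstrate, preincubated 5 h at 37 C/5% CO2, then pin-dosed with compounds in DMSO. Nonlytic luminescence from viable cells was read at each time point.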

The nature of assay [8]: qHTS RealTime-Glo MT Cell Viability Assay in HEK293 cells - 32 hour (AID 1224868). Also: nearly all actives have a fitted effect of over 50% in size. Also: potency is read from the fitted curve at half-maximal effect. In outline:
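HEK293 cells were seeded at 600 cells/well together with NanoLuc luciferase and cell-permeant prosubstrate, preincubated 5 h at 37 C/5% CO2, then given compound in DMSO by pintool. Luminescence from viable-cell prosubstrate reduction was read repeatedly over 40 h.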

Assay [9] in a line: A CellTox Green Cytotoxicity Assay to monitor cytotoxicity in HEK293 cells - 0 hour (AID 1224869). Also: nearly all actives have a fitted effect of over 50% in size. Also: potency is read from the fitted curve at half-maximal effect. In outline: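 Real-time, in one plate: 600 HEK293 cells/well with dead-cell DNA dye, pinned compound after 5 h, 37 C incubation over 40 h; viable cells give no appreciable fluorescence.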
Assay [10] can be described thus: qHTS RealTime-Glo MT Cell Viability Assay in HepG2 cells - 40 hour (AID 1224870). Also: nearly all actives have a fitted effect of over 50% in size. A digest of the protocol: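 HepG2 cells mixed with RealTime-Glo MT reagents (NanoLuc plus cell-permeant prosubstrate) were seeded at 600 cells/well, incubated 5 h at 37 C/5% CO2, then pinned with compounds in DMSO; nonlytic luminescence tracked viability during 40 h treatment.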
% is scaled to controls: 0 for no effect and ±100 for the full control effect.

On to `O=CCCCC=O`, for which the Potency is 21.1 µM (active) and 19.5 µM (active) in assay [1]; 42.1 µM (active) and inactive in assay [8]. Moreover, the call in assay [2] was inactive. Further, the Potency result in assay [3], in assay [4], in assay [5], in assay [7], in [9] and in [10] was “inactive” in each case. Further, the activity change, positive = activation in assay [6] (at 92.4 µM (top of the series)) is -0.881% (inactive) and -3.51% (inactive).
Consider `O=CCc1ccccc1`, for which the Potency entry in assay [1], in assay [3], in assay [4], in assay [7], in assay [8] and in assay [9] was “inactive” in each case. Moreover, the molecule was called inactive in [2].
For `CC(C)CC(C)(O)C#CC(C)(O)CC(C)C` (centres undefined), the Potency entry in assay [1], in [3], in [4], in assay [5], in assay [7] and in assay [8] was “inactive” each time. In addition, the Potency entry in assay [9] was “inactive”. Moreover, the molecule was classed as inactive in assay [2]. Besides, in assay [6] (at 92.4 µM (top of the series)), the activity change, positive = activation was -11.8% (inactive) and -19.1% (inactive).
Consider `CC(=O)C1(C)CC2=C(CCCC2(C)C)CC1C` (centres undefined), for which the Potency entry in [1], in assay [3], in [4], in [5], in assay [7] and in [8] was “inactive” throughout. Besides, the Potency result in [9] and in assay [10] was “inactive” in each case. Also, in [2], the call was inactive. Moreover, in [6] (at 92.4 µM (top of the series)), the activity change, positive = activation was 8.11% (inactive) and 5.11% (inactive).
In the case of `CC1=CC2C3CC(C=C3C)C2C1` (centres undefined), the Potency result in assay [1], in assay [3], in assay [4], in assay [5], in assay [7] and in assay [8] was “inactive” in each case. In addition, the molecule was called inactive in assay [2]. In [6] (at 92.4 µM (top of the series)), the activity change, positive = activation is 0.676% (inactive) and -14.6% (inactive). Besides, the Potency entry in [9] was “inactive and 38.9 µM (active)”.
Consider `CCCCOCCOCCOCCO`, for which the Potency result in assay [1], in [3], in assay [4], in assay [5], in [7] and in assay [8] was “inactive” in each case. Besides, the Potency result in assay [9] and in assay [10] was “inactive” throughout. Besides, the molecule was called inactive in [2]. In addition, the values for the activity change, positive = activation in assay [6] (at 42.5 µM (top of the series)) and in [6] (at 92.4 µM (top of the series)) were 2.27% (inactive) and -1.73% (inactive), respectively.
As to `Nc1ccc(Cl)cc1Cl`, the Potency entry in [1], in assay [3], in [4], in assay [5], in assay [7] and in assay [8] was “inactive” in each case. The Potency result in assay [9] and in assay [10] was “inactive” throughout. In [2], the result was inactive. In assay [6] (at 92.4 µM (top of the series)), the activity change, positive = activation was 1.8% (inactive).
Take `NC=O`: the Potency result in assay [1], in [3], in assay [4], in assay [5], in assay [7] and in [8] was “inactive” each time. The Potency result in assay [9] is “inactive”. Besides, in assay [2], the outcome was inactive. In addition, the activity change, positive = activation in [6] (at 92.4 µM (top of the series)) was 6.78% (inactive) and -1.46% (inactive).
Regarding `COC(=O)CCC(=O)OC`, the Potency result in assay [1], in assay [3], in assay [4], in assay [5], in [7] and in [8] was “inactive” each time. The Potency entry in assay [9] and in assay [10] was “inactive” each time. Besides, the result in assay [2] was inactive. In addition, in [6] (at 92.4 µM (top of the series)), the activity change, positive = activation was 8.82% (inactive) and 7.51% (inactive).
Take `CCC(C)c1ccccc1O` (centres undefined): the Potency result in [1], in [3], in [4], in [5], in assay [7] and in assay [8] was “inactive” throughout. In addition, the Potency entry in [9] was “inactive”. Besides, in assay [2], the molecule was called inactive. The activity change, positive = activation in assay [6] (at 92.4 µM (top of the series)) was -6.99% (inactive) and 2.48% (inactive).
`CC(C)OC=O`: the Potency in assay [1] was 58.4 µM (active) and inactive. In [2], the outcome was inactive. The Potency entry in [3], in [4], in assay [5], in assay [7], in assay [8] and in [9] was “inactive” in each case. For the same molecule, in assay [6] (at 92.4 µM (top of the series)), the activity change, positive = activation is -9.53% (inactive) and -2.76% (inactive).
For the molecule `O=C(Nc1ccc(Cl)cc1)Nc1ccc(Cl)c(Cl)c1`, the Potency result in [1], in assay [3], in [7], in [9] and in assay [10] was “inactive” throughout. Moreover, the molecule was called inactive in assay [2]. Besides, the Potency in assay [4] is 22.5 µM (active) and 28.4 µM (active) and 22 µM (active); in assay [5] it was 5.42 µM (active) and 11.9 µM (active); in [8] it was 4.34 µM (active) and 4.36 µM (active) and 3.38 µM (active). Further, the activity change, positive = activation in [6] (at 42.5 µM (top of the series)) was -29.5% (inactive); in assay [6] (at 92.4 µM (top of the series)), -26.7% (inactive) and -3.58% (inactive).
Consider `COC(=O)Nc1nc2ccc(S(=O)c3ccccc3)cc2[nH]1` (centres undefined), for which the Potency result in assay [1], in [3], in [4], in assay [5], in assay [7] and in assay [9] was “inactive” each time. Moreover, in assay [10], the Potency result is “inactive”. In addition, the outcome in [2] was inactive. Moreover, the activity change, positive = activation in [6] (at 42.5 µM (top of the series)) was 3.15% (active); in [6] (at 92.4 µM (top of the series)), -9.11% (inactive). The Potency in assay [8] was 9.76 µM (active) and 952 nM (active).
As to `C/C=C/C(=O)O`, the Potency entry in assay [1], in assay [3], in assay [4], in assay [5], in assay [7] and in assay [8] was “inactive” in each case. For the same molecule, the Potency result in [9] and in [10] was “inactive” throughout. Besides, the result in assay [2] was inactive. Further, the activity change, positive = activation in [6] (at 92.4 µM (top of the series)) was 7.56% (inactive) and 0.71% (inactive).
On to `O=C(COc1ccc(Cl)cc1)N1CCN(Cc2ccc3c(c2)OCO3)CC1`, for which the Potency result in assay [1], in assay [3], in [7], in assay [9] and in assay [10] was “inactive” throughout. In [2], the molecule was called inactive. The Potency is 101 µM (active) and inactive in assay [4]; 27.3 µM (active) and 18.8 µM (active) in assay [5]; 43.6 µM (active) in assay [8]. In addition, the activity change, positive = activation in [6] (at 42.5 µM (top of the series)) is -37.2% (inactive); in assay [6] (at 92.4 µM (top of the series)), -59.3% (inactive).
`O=C(/C=C/c1ccccc1)OCc1ccccc1`: the Potency result in [1], in assay [3], in assay [4], in [5], in assay [7] and in assay [8] was “inactive” in each case. Besides, the Potency entry in [9] and in assay [10] was “inactive” each time. In addition, the molecule was classed as inactive in [2]. The activity change, positive = activation is 33.8% (active) in assay [6] (at 42.5 µM (top of the series)) and 36.2% (active) in [6] (at 92.4 µM (top of the series)).
Consider `c1ccc2c(c1)Oc1ccccc1S2`, for which the Potency entry in assay [1], in assay [3], in assay [4], in [7], in assay [8] and in [9] was “inactive” throughout. For the same molecule, the result in assay [2] was inactive.
Turning to `CCCCC(CC)COCC1CO1` (centres undefined), the Potency entry in assay [1], in assay [3], in assay [4], in assay [5], in assay [7] and in assay [8] was “inactive” each time. For the same molecule, the Potency entry in assay [9] and in assay [10] was “inactive” throughout. In assay [2], the result was inactive. Further, the activity change, positive = activation in assay [6] (at 92.4 µM (top of the series)) was 1.35% (inactive) and -0.071% (inactive).
With `Cc1cccc(C(=O)O)c1`, the Potency entry in assay [1], in [3], in [4], in assay [5], in assay [7] and in [8] was “inactive” in each case. The Potency result in assay [9] and in assay [10] was “inactive” in each case. Also, the call in [2] was inactive. The activity change, positive = activation in assay [6] (at 92.4 µM (top of the series)) is 0.909% (inactive) and 9.04% (inactive).
